Screening results: PubChem BioAssay, National Center for Advancing Translational Sciences (NCATS)
AmpC detergent: blocks E. coli AmpC beta-lactamase in detergent assay. AID 485294. actives 0.041% (n = 370,000). Potency, µM (series often up to 114 µM), for inactives: top-dose activity change, negative = inhibition, actives largely listed as inhibitors. AmpC hydrolysis of nitrocefin, absorbance 480 nm, 0.01% Triton. P00811;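 further: 0% = no-compound wells and -100% = no-enzyme wells; nearly all actives have a fitted effect of over 25% in size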
Target sequence (P00811 whole entry, looked up): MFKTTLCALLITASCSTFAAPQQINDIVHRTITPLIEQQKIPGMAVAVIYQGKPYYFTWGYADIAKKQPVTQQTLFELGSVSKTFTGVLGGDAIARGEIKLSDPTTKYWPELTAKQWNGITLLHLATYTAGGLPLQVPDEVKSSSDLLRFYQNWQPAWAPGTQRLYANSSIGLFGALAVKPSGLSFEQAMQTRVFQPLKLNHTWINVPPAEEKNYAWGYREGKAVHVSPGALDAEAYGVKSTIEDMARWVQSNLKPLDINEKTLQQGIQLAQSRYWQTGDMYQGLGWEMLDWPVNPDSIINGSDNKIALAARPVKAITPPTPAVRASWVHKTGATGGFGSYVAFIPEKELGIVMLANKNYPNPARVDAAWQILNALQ
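20 mM phosphate pH 7.0 + 0.01% (detergent screen) or 0.0001% Triton X-100; 5.3 nM AmpC reagent; cpd preinc 15 min RT; nitrocefin (800 uM stock) to start; A480 q20 s × 4 min; Activity was normalised to no-enzyme and no-compound control wells.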
Pf growth 96h: P. falciparum growth inhibition at 96 hour, primary screen for plastid delayed-death inhibitors. P. falciparum luciferase reporter growth, 96 h. Potency, µM (titrated, usually from 28.7 µM), without a hit: top-dose activity change, negative = inhibition, usual class: inhibitors. actives 6.9% (n = 320,000). AID 504834
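Plates of compound plus infected erythrocytes (2% hematocrit, 0.05% parasitemia final) incubate 96 hours, 37 C, 5% CO2. Detection reagent added; reduced luminescence from the parasites' luciferase reporter flags inhibition.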
AMA1-RON2 inh: disrupts binding of P. falciparum AMA1 to RON2. actives 0.2% (n = 360,000). Potency, µM (titrated, usually from 58.2 µM), for the others: at the top dose activity change, negative = inhibition, usual class: inhibitors. AlphaScreen AMA1-biotinylated RON2 peptide binding;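 further: 0% = vehicle wells and -100% = peptide control; nearly all actives have a fitted effect of over 45% in size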
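AMA1 (3D7) with his tag at 25 nM final met compounds first, then biotinylated RON2 peptide at 25 nM; detection used donor plus acceptor beads, 10 µg/mL apiece, read by AlphaScreen after 30 min at room temperature.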
AmpC inh no detg: inhibitors of E. coli AmpC beta-lactamase without detergent; P00811; AmpC nitrocefin hydrolysis, absorbance 480 nm, 0.0001% Triton; Potency, µM (series often up to 57.1 µM), for the others: top-dose activity change, negative = inhibition, actives largely listed as inhibitors; actives 0.52% (n = 330,000); AID 485341;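 further: plate controls were no compound for no effect and no enzyme for full effect; nearly all actives have a fitted effect of over 20% in size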
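AmpC (5.3 nM in the dispensed reagent) in 20 mM phosphate pH 7.0 with 0.01% (detergent screen) or 0.0001% Triton X-100 was preincubated with compounds for 15 min at room temperature. Nitrocefin was then added from an 800 uM solution, and hydrolysis was followed at 480 nm.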
HCV inh: inhibitors of hepatitis C virus infection; Potency, µM (doses to about 41.8 µM), for inactives: top-dose activity change, negative = inhibition, hits mostly inhibitors; Huh7.5.1 HCVcc-Cre infection, luciferase reporter, 44 h; actives 3.4% (n = 340,000)
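Antiviral activity was scored by luciferase reporter output from cells infected with HCVcc-Cre (~0.5 moi) in presence of compound, 44 h infection period, cells seeded 1,000/well 4 h prior.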
Pf growth 48h: inhibits P. falciparum growth in the first generation, 48 h. P. falciparum luciferase growth in erythrocytes, 48 h. Potency, µM (titrated, usually from 28.7 µM), without a hit: top-dose activity change, negative = inhibition, actives largely listed as inhibitors. actives 5.9% (n = 310,000). AID 504832
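Read-out is firefly luciferase luminescence from an integrated reporter in P. falciparum, so falling signal marks reduced parasite growth. Infected erythrocytes were at 2% hematocrit and 0.1% parasitemia (final) in Albumax-supplemented RPMI 1640.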
Numbers without * were called inactive; ? = inconclusive; . = no result shown; [ ] = another dose, or the depositor's remark. The list is not random: actives were taken first. Their share in the collection is about 11%. The call rests on the fitted dose curve; in most records, active means well fitted curve in the direction sought with a large enough effect; inconclusive means small, poorly fitted or top-dose-only effect, or another doubt; inactive means no such curve, though single readings can be large; an effect the other way counts as inactive or inconclusive. Unless noted, on the % scale 0 is the no-effect control and ±100 the full control effect; potency means the concentration at half of the fitted maximal effect.

SMILES	AmpC detergent	Pf growth 96h	AMA1-RON2 inh	AmpC inh no detg	HCV inh	Pf growth 48h
COc1ccc(NC(=O)CSc2nc(C3CC3)nc3ccccc23)cc1	2.0%	-24.0%	-5.1%	-0.1%	11.2µM*	-26.2%
Cc1nn2c(=O)cc(COC(=O)c3ccccc3NC(=O)C(C)Oc3ccccc3)nc2s1 (stereo not drawn)	8.0%	.	.	.	.	.
CCOC(=O)C1(Cc2cccc(F)c2)CCN(Cc2cnn(CC)c2)CC1	7.2%	2.2%	-9.0%	-5.3%	?	-1.3%
CCCCOC(=O)c1ccc(NC(=O)c2csnn2)cc1	-3.0%	.	.	.	.	.
O=S(=O)(NC(=NC1CCCCC1)c1ccccc1)c1ccc(F)cc1	3.3%	9.28µM*	-4.5%	31.9%	.	?
COc1ccccc1N1CCN(C2CCN(C(=O)c3cccs3)CC2)CC1	?	-3.9%	8.6%	-9.9%	7.7%	-6.0%
CCOC(=O)N1CCC2(CC1)C(C#N)=C(N)Oc1n[nH]c(C)c12	-13.4%	?	-6.5%	-12.1%	-6.7%	.
COc1ccc(OC)c(NC(=O)COC(=O)/C=C/c2c(C)nn(C3CCS(=O)(=O)C3)c2Cl)c1 (stereo not drawn)	-6.1%	?	-4.6%	7.2%	-21.5%	?
COc1ccc(-c2nn(-c3ccccc3)cc2/C=N/n2cnnc2)cc1OC	1.0%	-13.9%	-2.7%	-2.4%	?	?
N#Cc1cccc(NC(=O)CNc2cccc(S(=O)(=O)N3CCCCC3)c2)c1	-14.1%	?	-9.7%	-37.9%	?	14.7µM*
NCCCC[C@@H](C(=O)NCCCCCCCCCCC(=O)N1CCNCC1)n1cc(CCCC(=O)O)nn1	-1.3%	60.6%	-4.4%	-1.3%	11.6%	-6.6%
COc1ccc(N2CCN(C(=O)c3cc(S(=O)(=O)N4CCCCCC4)ccc3OC)CC2)cc1	-3.9%	?	?	157.6%	-18.8%	11.7µM*
COc1cccc(N(CC(=O)NCCSc2ccccn2)S(=O)(=O)c2ccccc2)c1	-8.0%	5.3%	0.0%	-0.2%	-16.5%	13.1µM*
Cc1cc(C(=O)Nc2ccc(Cl)cc2)on1	4.5%	52.2%	1.0%	-18.7%	-5.5%	10.0%
Cc1nn2c(NCCN(C)C)c3c(nc2c1-c1ccccc1)CCCC3	-9.1%	2.08µM*	50.6%	71.9%	7.08µM*	?
CCCc1nnc(NC(=O)c2cn(CC)c3cc(N4CCN(C)CC4)c(F)cc3c2=O)s1	-4.7%	1.17µM*	3.5%	-20.0%	-2.4%	0.37µM*
O=[N+]([O-])c1cc(C(F)(F)F)ccc1NC1CCN(Cc2ccccc2)CC1	0.3%	6.2%	12.6µM*	10.3%	0.6%	7.38µM*
COC(=O)c1c(N)n(CCCN2CCOCC2)c2nc3ccccc3nc12	-10.0%	9.28µM*	6.8%	-7.8%	6.3%	?
O=C(NCCCc1nc2ccccc2[nH]1)c1cccs1	-12.2%	11.7%	-8.3%	-19.9%	6.1%	-9.1%[5.75 µM]
CCC(C)[C@H](N)c1nnc(SCc2ccc(Cl)c(Cl)c2)o1 (stereo partly drawn)	2.2%	.	.	.	.	.
Cc1ccc(S(=O)(=O)c2nc(-c3ccccc3Cl)oc2N2CCCCCC2)cc1	2.9%	.	.	.	.	.
COc1cccc(CNC(=O)CN2C(=O)COc3ccc(S(=O)(=O)Nc4ccccc4)cc32)c1	-7.6%	.	.	.	.	.
CC(=O)c1sc(NC(=O)CSCc2c(C)noc2C)nc1-c1ccccc1	5.8%	?	11.6%	-18.1%	0.0%	10.4µM*
CC(C)c1ccc(NC(=O)C2CCCN(S(=O)(=O)c3ccc4c(c3)C(C)(C)C(=O)N4C)C2)cc1 (stereo not drawn)	?	?	-9.2%	156.1%	12.6µM*	?
Cc1onc(-c2ccccc2Cl)c1C(=O)NC(C)c1ccccc1 (stereo not drawn)	-8.5%	13.1µM*	-1.7%	16.4%	8.3%	-20.8%
